Data as given in PubChem BioAssay (NCI).
About 79,000 compounds went through this panel and 15% of them were active in at least one assay; those are over-represented in the sample as a whole. The source made the active and inactive calls. Cut-off read from the data, not from the text of the source: active = growth inhibition above about 70%; inactive = the rest.

How the values were obtained:
[1] = NCI Yeast Anticancer Drug Screen. Data for the rad50 strain (AID 155);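 note: 0% = growth of vehicle-only cultures of the same strain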; conditions: S. cerevisiae rad50 strain growth inhibition; at 50.0 µM; stronger effect = higher value
In short: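 Compounds were tested on a yeast strain with an engineered DNA damage repair alteration; the reported value is growth inhibition normalised to vehicle treatment.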

[2] = NCI Yeast Anticancer Drug Screen. Data for the mec2-1 strain (AID 157); conditions: S. cerevisiae mec2-1 strain, at 50.0 µM, stronger effect = higher value
In short: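 Mutant yeast (mec2-1) grown with compound; growth inhibition relative to vehicle control reported.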

[3] = NCI Yeast Anticancer Drug Screen. Data for the sgs1 mgt1 strain (AID 161);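 note: 0% = growth of cultures given vehicle only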; conditions: S. cerevisiae sgs1 mgt1 strain, at 50.0 µM, stronger effect = higher value
In short: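 Growth of a repair-deficient yeast mutant was monitored after compound treatment and expressed as inhibition relative to vehicle-treated cultures.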

[4] = NCI Yeast Anticancer Drug Screen. Data for the cln2 rad14 strain (AID 165);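 note: 0% = growth equal to vehicle treated cultures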; conditions: S. cerevisiae cln2 rad14 strain, at 50.0 µM, stronger effect = higher value
In short: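 Readout is yeast growth inhibition versus vehicle-treated controls, using a strain with cln2 and rad14 alterations exposed to compound.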

[5] = NCI Yeast Anticancer Drug Screen. Data for the bub3 strain (AID 167); conditions: S. cerevisiae bub3 mutant strain, at 50.0 µM, stronger effect = higher value
In short: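 Growth of a checkpoint-deficient yeast mutant is measured after compound exposure. Values represent inhibition relative to vehicle.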

[6] = NCI Yeast Anticancer Drug Screen. Data for the mlh1 rad18 strain (AID 175); conditions: S. cerevisiae mlh1 rad18 strain growth inhibition; at 50.0 µM; stronger effect = higher value
In short: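 Genetically defined yeast (DNA repair-deficient) exposed to compounds; growth inhibition determined relative to vehicle.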

Measured: growth inhibition

Cc1cnc(Sc2ncccn2)c([N+](=O)[O-])c1
inactive: [1] -7.05% | [2] -15% | [3] -2.1% | [4] -28.4% | [5] -31.1% | [6] -17.9%

COc1ccc(Cl)cc1NC(=O)Oc1ccccc1C(N)=O
inactive: [1] -1.05% | [2] 43.5% | [3] 24.6% | [4] -12.8% | [5] 40.6% | [6] 3.1%

N#CCCCCCCn1cnc2c(=S)nc[nH]c21
inactive: [1] 4.9% | [2] 9.55% | [3] 17.9% | [4] -13% | [5] -4.7% | [6] 22.4%

CCC1(C(=O)O)OC1(C)c1cccs1 (stereo not given)
inactive: [1] -40% | [2] -8.95% | [3] -3.35% | [4] -27.1% | [5] 10.5% | [6] 2%

CC(C)(C(=O)Cc1ccccc1)c1ccccc1
inactive: [1] -29.5% | [2] -21.4% | [3] -10.2% | [4] 31.1% | [5] 0.2% | [6] -11.3%

O=C1NNC2NC(=O)C3(NN2C1=O)c1ccccc1-c1ccccc13 (stereo not given)
inactive: [1] -18% | [2] -21.5% | [3] 0.45% | [4] -5.8% | [5] -11.7% | [6] -15.4%

CC1(C)C2CCC1(C)C(NC(=O)COCCOCC(N)=O)C2 (stereo not given)
inactive: [1] -45% | [2] -53.1% | [3] -52.6% | [4] -2.55% | [5] -54.9% | [6] -67.3%

CC(C)(C)S(=O)(=O)C[N+]1(C)CCOCC1
inactive: [1] 37.1% | [2] 11.6% | [3] -1.6% | [4] -2% | [5] -3.25% | [6] 5.35%

O=S(=O)(O)CCS(=O)(=O)O
inactive: [1] -15.8% | [2] -19.3% | [3] -3.85% | [4] -51.3% | [5] 1.45% | [6] -45.9%

C=C1C(=O)OC2CC(C)C3CC(OCCCl)OC(OCCCl)C3(C)CC12 (stereo not given)
inactive: [1] 13.8% | [2] 7.65% | [3] -3.05% | [4] 7.25% | [5] 5.65% | [6] -6.2%

O=S(=O)([N-]c1nc2ccccc2nc1-[n+]1ccccc1)c1ccccc1
inactive: [1] 14% | [2] -0.2% | [3] 14.7% | [4] -7.25% | [5] -2.2% | [6] -22.6%

O=c1c2ccccc2nc(-c2ccccc2)n1/N=C/c1cccnc1
inactive: [1] 0.9% | [2] 49.5% | [3] 30.8% | [4] -10.8% | [5] 7.5% | [6] 41.2%

Cc1ccc(S(=O)(=O)/N=C/[N-][n+]2cccc(C)c2)cc1
inactive: [1] 3.6% | [2] 8.8% | [3] 4.4% | [4] -14.6% | [5] 0.45% | [6] -4.2%

CCC(C#N)C1=CCCCCC1 (stereo not given)
inactive: [1] 31.8% | [2] 3.75% | [3] 19.4% | [4] 11.7% | [5] 4.6% | [6] 20.6%

NNC(=O)CCSCCC(=O)NN
inactive: [1] 7.85% | [2] -17.2% | [3] 3.4% | [4] -28.9% | [5] -5.95% | [6] -0.75%

CS(=O)(=O)c1ccc2c(c1)-c1ccc([N+](=O)[O-])cc1C2=O
inactive: [1] 12.7% | [2] 8.8% | [3] 6.3% | [4] 1.65% | [5] -4% | [6] -0.9%

Cn1cnc(=O)c2n[nH]nc21
inactive: [1] 3.95% | [2] 16.6% | [3] -1.1% | [4] -1.45% | [5] -11.4% | [6] 0.65%

CC1CCCN(C(=O)Nc2ccc([N+](=O)[O-])cc2)C1 (stereo not given)
inactive: [1] 41.1% | [2] 31.3% | [3] 61.9% | [4] 25.8% | [5] 59.4% | [6] 43.8%

CCOC(=O)NN(C(=O)OCC)c1c(NN)n(C)c(=O)n(C)c1=O
inactive: [1] 2.7% | [2] -19.7% | [3] 9.2% | [4] -10.4% | [5] 12.4% | [6] -11.5%

c1ccc(OC23CC4CC(CC(C4)C2)C3)cc1
inactive: [1] -9.45% | [2] -5% | [3] -5.2% | [4] 42.8% | [5] -18.8% | [6] -21.6%

O=C1OCCN1N1C(=O)CC2(CCN(Cc3ccccc3)CC2)C1=O
inactive: [1] -10.8% | [2] 3% | [3] -0.95% | [4] 1.15% | [5] 0.25% | [6] -17.8%

C/C=C1\OC(n2cnc3c(N)ncnc32)C(O)C1O (stereo not given)
inactive: [1] -0.3% | [2] -11.8% | [3] -14.9% | [4] 2.5% | [5] -16.2% | [6] -1.8%

CN(C)c1ccccc1C1CCCCCC1O (stereo not given)
inactive: [1] 15.8% | [2] 6.1% | [3] 17.9% | [4] 20.1% | [5] -22.3% | [6] 8.95%

CC(=O)CC(C)(C)NC(=S)Nc1ccc(C)cc1
inactive: [1] 22.6% | [2] 46.1% | [3] 15.3% | [4] -10.7% | [6] 42.3%
active: [5] 99.2%

O=C(O)[C@H](c1ccccc1)[C@@H](C(=O)O)c1ccccc1
inactive: [1] -8.25% | [2] -5.75% | [3] -8.35% | [4] -3.35% | [5] -53.8% | [6] -1.4%

O=[N+]([O-])c1ccccc1-c1ccccc1[N+](=O)[O-]
inactive: [1] 24.7% | [2] 16.3% | [3] 33.8% | [4] 10% | [5] -24.4% | [6] -10.8%

O=[N+]([O-])c1ccc(N/N=C2\C=C(c3ccccc3)C(c3ccccc3)C2)c([N+](=O)[O-])c1 (stereo not given)
active: [5] 96.8%
inactive: [1] -36.3% | [2] 8.95% | [3] -9.25% | [4] 23.1% | [6] -14.2%

COc1ccc(CCc2ccc(OC)c(OCc3ccccc3)c2)cc1COc1ccccc1
inactive: [1] 41.9% | [2] 0.45% | [3] 22.1% | [4] 3.85% | [5] -1.8% | [6] 5.95%

CC(=O)NC1CC2c3ccccc3C1([N+](=O)[O-])c1ccccc12 (stereo not given)
inactive: [1] 4.1% | [2] 17.6% | [3] 15.6% | [4] 6.45% | [5] -4.6% | [6] -3.9%

O=C(CC(=O)N(C(=O)c1ccccc1)c1ccc(Cl)cc1)N/N=C\c1cc(N=Nc2ccccc2Cl)ccc1O
inactive: [1] -13.8% | [2] -10.1% | [3] 14.8% | [4] 15.2% | [5] -21.4% | [6] 9.1%

CC1(O)CCC2CC1C2(C)CO (stereo not given)
inactive: [1] 2% | [2] 7.45% | [3] -9.15% | [4] -28.4% | [5] -7.05% | [6] 3.1%

CCCC(=O)Oc1ccccc1C1CCCCC1
inactive: [1] 15.9% | [2] 23.8% | [3] 12.3% | [4] 21.3% | [5] 7.35% | [6] 3.45%

CCC(=O)/C=C/C1=C(C)CCCC1(C)C
inactive: [1] -9.95% | [2] -9.65% | [3] 6.25% | [4] -5.8% | [5] 5.8% | [6] -13.4%

COC1(C)O[C@@]2(C)c3ccccc3C(=O)[C@@]2(c2ccccc2)O1 (stereo not given in full)
inactive: [1] -3.35% | [2] -0.05% | [3] 13.1% | [4] -11.5% | [5] 5.4% | [6] 18.5%

Cc1cc(Br)c(I)c([N+](=O)[O-])c1
inactive: [1] 34.5% | [2] 27.6% | [3] 17.8% | [4] 13.3% | [5] 7.45% | [6] 6.25%

NC(=S)N/N=C\c1ncccc1OCc1cccc(N)c1
inactive: [1] 32.3% | [2] 46.9% | [3] 42% | [4] 5.6% | [5] 37.4% | [6] 29.2%

O=C(O)Cc1cc(=O)oc2cc(O)c(Cl)cc12
inactive: [1] 1.75% | [2] -20% | [3] -7.15% | [4] 15.8% | [5] 3.25% | [6] -5.55%

CNC(=S)SC(=S)NC
inactive: [1] 14.6% | [2] 8.3% | [3] -4.55% | [4] -20.4% | [5] -1.75% | [6] 4.75%

CCc1cnc(N)nc1N
inactive: [1] -0.6% | [2] 4.75% | [3] 5.85% | [4] 1.95% | [5] 0.95% | [6] 0.65%

CC(C)Cn1cnc2c(SCc3ccccn3)nc(N)nc21
inactive: [1] -6.45% | [2] -17.4% | [3] -10.2% | [4] -30.6% | [5] -48.5% | [6] -17.4%
